# From the supplement of paper PMC3334620
# The full ranking holds about 33,000 sequences; the median of “E-score (-0.5 to 0.5)” is about -0.012, and the highest 2% start at about 0.27. Only a selection was taken, and the highest values are over-represented in it overall.
# Biological target: T1, Vhr1 (UniProt P40522)
# T1 sequence: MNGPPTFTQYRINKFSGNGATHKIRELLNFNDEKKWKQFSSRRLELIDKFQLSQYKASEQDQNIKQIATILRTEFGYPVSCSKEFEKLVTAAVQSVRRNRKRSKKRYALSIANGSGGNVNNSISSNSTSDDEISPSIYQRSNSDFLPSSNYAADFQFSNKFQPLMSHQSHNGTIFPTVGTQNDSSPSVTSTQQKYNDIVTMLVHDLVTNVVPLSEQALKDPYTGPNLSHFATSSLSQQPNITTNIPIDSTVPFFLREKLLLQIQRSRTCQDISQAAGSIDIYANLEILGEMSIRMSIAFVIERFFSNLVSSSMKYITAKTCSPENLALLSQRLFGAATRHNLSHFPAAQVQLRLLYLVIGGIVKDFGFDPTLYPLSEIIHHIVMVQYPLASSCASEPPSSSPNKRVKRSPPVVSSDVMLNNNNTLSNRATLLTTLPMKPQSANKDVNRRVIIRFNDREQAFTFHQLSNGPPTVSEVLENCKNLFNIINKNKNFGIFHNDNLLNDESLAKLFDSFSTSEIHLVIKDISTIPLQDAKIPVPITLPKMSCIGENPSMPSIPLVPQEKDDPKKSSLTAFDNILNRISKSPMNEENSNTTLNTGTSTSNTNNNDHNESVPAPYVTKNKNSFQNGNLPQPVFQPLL
# Assay: PBM E-score (8-mer binding enrichment) (E-score (-0.5 to 0.5)); higher = stronger / more preferred TF binding
# Conditions: protein concentration: 200 nM; construct: GST-full length
# Method in brief: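 For each ungapped eight-base word taken together with its reverse complement, the Universal PBM Analysis Suite assigned an E-score. Binding data came from GST-tagged yeast transcription factors, applied at about 100-200 nM, on universal all-10-mer Agilent arrays made double-stranded by primer extension. Fluorescent anti-GST marked bound protein, and scans were normalised with masliner.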
row,Sequence,PBM E-score
1,GCGCGCAA,0.3
2,CCAATGGG,-0.103
3,CTTAGTCA,0.376
4,GGCCCAGA,-0.26
5,ATCCATAC,0.0581
6,CATTGGCG,0.00375
7,AAATCATC,0.245
8,GTCACCGA,0.256
9,AGGCCCGG,-0.234
10,CAACTATC,0.125
11,CTTACCCA,0.104
12,CCGAGTAA,0.0614
13,CAGATTCA,-0.232
14,GACACACC,0.28
15,GCACACCC,0.139
16,CTGGTAAC,0.0684
17,GGTTAGAC,-0.00016
18,AGTCACGA,0.411
19,GTGCGCGA,0.0151
20,AAGTAACA,0.0225
21,CCGAGAGC,-0.0932
22,ACAGTCAC,0.242
23,GTGGGTAA,0.138
24,ACGACTCC,0.366
25,ACTGGTCG,0.0753

row,Sequence,PBM E-score
1,AAGCTACC,0.00426
2,ACCTCCAT,0.0255
3,CACTCAGC,0.044
4,CCGTTCAG,-0.184
5,ATTATACA,0.00881
6,AGAAATCT,-0.217
7,ATCTTAGG,-0.132
8,AAGTCACC,0.301
9,GTCTTCAC,-0.058
10,CATGGGTA,0.27
11,GTCTGTAA,-0.0248
12,ACAACGCT,0.0591
13,ACACACCT,0.283
14,GCGCCAAC,-0.0311
15,CTATATCC,-0.00727
16,AGAAGCGA,-0.0198
17,GACGAGTC,0.276
18,CCCGACTA,0.206
19,AATAGGGC,-0.124
20,GAGACTTA,-0.164
21,AATGTCTC,0.137
22,CATGGTTC,0.364
23,ACCCAGGA,-0.00244
24,ATTTTATC,-0.13
25,GCGAGTAA,0.2

row,Sequence,PBM E-score
1,TCATATGA,0.381
2,ATGGCTCC,0.325
3,GCTAGAAA,-0.0866
4,GCAGCCGA,0.0559
5,ATGAGCCA,0.271
6,AAGGCAGC,-0.132
7,AATCATCT,0.185
8,ACACTCAG,-0.0414
9,CTGTCACA,0.025
10,AGACATGG,0.192
11,CGGTTGAC,-0.0106
12,ATATTTAG,-0.00388
13,CTACTATC,0.277
14,GTGATATA,0.0452
15,CCTCCCCA,0.28
16,GGAAAGCC,-0.0802
17,ACCACATG,0.262
18,CTGGAGTC,0.356
19,CACCAGCC,0.143
20,AGTAGTTG,0.29
21,ACGAATCT,-0.0246
22,GCTGGGAA,0.0455
23,GGGACTGA,-0.174
24,GCCTAACA,0.026
25,CTAGCAAA,0.00326

row,Sequence,PBM E-score
1,ACATGACG,-0.0758
2,CCACTCAC,0.177
3,GGTCGACA,-0.0223
4,CCCATTCG,0.00579
5,ACACACAG,0.353
6,ATGCATCC,-0.152
7,CGATATGA,0.125
8,CTGGCTCA,0.28
9,ATACATAG,0.108
10,GTGGCTCA,0.277
11,GTGACCCA,0.267
12,CTGAGTAC,0.175
13,GGTCTGAC,0.226
14,CCAGCTGG,0.301
15,GTCCTTAA,-0.00154
16,ATGGAATC,0.28
17,ATGCTCAG,0.141
18,AATGCTCA,0.021
19,GCGTGTGA,0.104
20,CTCACATA,0.186
21,GGTCACTA,-0.0218
22,GTTGACTA,0.261
23,ATCTTGGA,0.0371
24,ACCATGAG,0.0389
25,CGACTAAC,0.303

row,Sequence,PBM E-score
1,ACTCACAC,0.39
2,GCGCCCCA,-0.131
3,GAGAAAGA,-0.167
4,AGACTCAT,0.353
5,ACTCGCGA,0.227
6,CGGCGTGA,0.142
7,ATTCACAG,-0.0154
8,CATATCGA,0.292
9,GCACCTCC,-0.136
10,GAGTGCCC,-0.0963
11,CTTACCCC,-0.156
12,ACCCACCT,0.0548
13,CCGCCCCC,-0.17
14,AATGACAC,0.0353
15,CCTCATCC,-0.182
16,CAAGTTCC,-0.216
17,CTAGATGC,0.00921
18,AAGGCCCT,-0.164
19,CAGACTCA,0.27
20,AGGGAGTC,0.343
21,CAGAAATG,-0.168
22,GCTAGTTA,0.00532
23,AATGATGA,0.163
24,CCGAATGA,0.166
25,CGGTCACC,0.0171

row,Sequence,PBM E-score
1,ATGGGTCA,0.263
2,CACGAGTA,0.0881
3,AATCGATG,0.107
4,TAGTCTGA,0.218
5,AGAAAATA,-0.0162
6,AAGTCGAC,0.17
7,CCACAGCA,0.088
8,AGTGTCGC,0.138
9,AGTATGAA,0.203
10,CGTCATAC,0.189
11,CATGGCTC,0.28
12,GAGTTAGA,-0.0441
13,CCGGGTGA,0.208
14,GAGGATAA,0.0571
15,CATTCACC,0.0887
16,CACCTACC,-0.125
17,CGAATCCC,0.00269
18,GGGCTTCA,-0.00484
19,CCTTGAGA,-0.0758
20,CATCATCG,0.16
21,GGACTCAA,0.143
22,AACCTGAG,-0.0364
23,CACTCCTA,-0.262
24,TCTCACCA,0.0878
25,ACAATATG,0.325

row,Sequence,PBM E-score
1,AACTCCGA,0.115
2,AGTAGTCA,0.401
3,CGATAGGA,0.129
4,GGTAATGA,0.023
5,CAAGTGAC,-0.00136
6,ATGGAATA,0.117
7,AGCTGCGG,-0.115
8,ACTTAGGA,-0.198
9,AATTCGGA,0.0232
10,CCGAACCA,0.0572
11,GATAATCC,-0.112
12,AAGTCAAA,0.00983
13,GCTCAGTA,-0.0102
14,AGGATGAA,-0.0977
15,ATGCCTGA,0.0818
16,ATGAGTTG,0.173
17,CACTCCTC,0.183
18,TAGTCGGA,0.203
19,ATTGAGTG,0.202
20,ATAATACG,0.0457
21,CATAATCA,0.308
22,GAGGGCAC,-0.205
